This note sets out measurements from PubChem BioAssay (NCI).

This is part of a sample that, as a whole, favours compounds with a hit. Of some 79,000 tested, about 15% had one in any assay. Unmarked numbers belong to inactive results. Activity calls are given as the source filed them. Cut-off read from the data, not from the text of the source: active = growth inhibition above about 70%; inactive = the rest.

A short description of assay [1]: NCI Yeast Anticancer Drug Screen. Data for the rad50 strain (AID 155).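 Note: 0% = growth of vehicle-only cultures of the same strain.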 The settings on record: S. cerevisiae rad50 strain growth inhibition, hits give high values. A digest of the protocol: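 Yeast carrying a defined DNA repair defect were exposed to test compounds, and growth was compared with vehicle-treated controls to give percent inhibition.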
Assay [2] is described as follows: NCI Yeast Anticancer Drug Screen. Data for the mec2-1 strain (AID 157). The settings on record: S. cerevisiae mec2-1 strain, hits give high values. A digest of the protocol: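 Test agents were screened against the mec2-1 yeast strain, with defined DNA repair or cell cycle alteration. Growth was scored as inhibition against vehicle-only controls.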
Assay [3] in a line: NCI Yeast Anticancer Drug Screen. Data for the sgs1 mgt1 strain (AID 161).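 Note: 0% = growth of cultures given vehicle only.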 To be noted: S. cerevisiae sgs1 mgt1 strain, hits give high values. A digest of the protocol:
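Mutant yeast exposed to compound; growth scored against vehicle-only wells.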

A short description of assay [4]: NCI Yeast Anticancer Drug Screen. Data for the cln2 rad14 strain (AID 165).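 Note: 0% = growth equal to vehicle treated cultures.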 To be noted: S. cerevisiae cln2 rad14 strain, hits give high values. A digest of the protocol:
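Growth of compound-exposed yeast (cln2 rad14 genotype) measured and expressed as inhibition relative to vehicle.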

Assay [5] is described as follows: NCI Yeast Anticancer Drug Screen. Data for the bub3 strain (AID 167). To be noted: S. cerevisiae bub3 mutant strain, hits give high values. A digest of the protocol: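 Compounds were applied to a genetically altered yeast strain carrying a cell-cycle control defect. Growth inhibition was scored against vehicle-treated controls.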
A short description of assay [6]: NCI Yeast Anticancer Drug Screen. Data for the mlh1 rad18 strain (AID 175). The settings on record: S. cerevisiae mlh1 rad18 strain growth inhibition, hits give high values. A digest of the protocol: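 In this whole-cell yeast screen, a strain with altered DNA damage repair is challenged with compound, and its growth is measured against matched vehicle-treated controls.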

The mark [7] stands for this setting: at 5.0 µM (retest, dose inferred, filed as 0.5).
The mark [8] stands for this setting: at 50.0 µM (retest, dose inferred, filed as 5.0).

Turning to `COC1OC(CO)C(O)C(O)[CH]1[Hg][Cl]` (configuration not stated), the growth inhibition in assay [1] (setting [7]), in assay [1] (setting [8]), in assay [1] (at 50.0 µM), in assay [2] (setting [7]), in assay [2] (setting [8]) and in assay [2] (at 50.0 µM) was 99% (active) each time. In addition, the growth inhibition is 100% (active) in assay [3] (setting [7]); 100% (active) in assay [3] (setting [8]); 99% (active) in assay [3] (at 50.0 µM); 99% (active) in assay [4] (setting [7]); 99% (active) in assay [4] (setting [8]); 99.2% (active) in assay [4] (at 50.0 µM). Further, the growth inhibition in assay [5] (setting [7]) was 99% (active); in assay [5] (setting [8]), 99% (active); in assay [5] (at 50.0 µM), 98.8% (active); in assay [6] (setting [7]), 99% (active); in assay [6] (setting [8]) it was 99% (active); in assay [6] (at 50.0 µM), 98.8% (active).

For `O=[N+]([O-])c1ccc([N+](=O)[O-])c2nsnc12`, the growth inhibition in assay [1] (setting [7]) is 98% (active); in assay [1] (setting [8]) it was 97% (active); in assay [1] (at 50.0 µM), 99.5% (active); in assay [2] (setting [7]) it was 90% (active); in assay [2] (setting [8]), 98% (active); in assay [2] (at 50.0 µM) it was 99.5% (active). The growth inhibition in assay [3] (setting [7]) was 48%; in assay [3] (setting [8]), 99% (active); in assay [3] (at 50.0 µM), 99.3% (active); in assay [4] (setting [7]), 77% (active); in assay [4] (setting [8]) it was 98% (active); in assay [4] (at 50.0 µM) it was 99.3% (active). Further, the growth inhibition in assay [5] (setting [7]) was 98% (active); in assay [5] (setting [8]) it was 98% (active); in assay [5] (at 50.0 µM), 99.2% (active); in assay [6] (setting [7]), 79% (active); in assay [6] (setting [8]), 97% (active); in assay [6] (at 50.0 µM), 99% (active).

Regarding `CC[C@@]1(O)C(=O)OCc2c1cc1n(c2=O)Cc2cc3c(OC)cccc3nc2-1`, the growth inhibition in assay [1] (setting [7]) was 96% (active); in assay [1] (setting [8]), 92% (active); in assay [1] (at 50.0 µM), 83.6% (active); in assay [2] (setting [7]), 96% (active); in assay [2] (setting [8]), 92% (active); in assay [2] (at 50.0 µM), 89.4% (active). The growth inhibition in assay [3] (setting [7]) is 71% (active); in assay [3] (setting [8]), 88% (active); in assay [3] (at 50.0 µM) it was 82.4% (active); in assay [4] (setting [7]), 55%; in assay [4] (setting [8]) it was 74% (active); in assay [4] (at 50.0 µM) it was 64%. For the same molecule, the growth inhibition was 48% in assay [5] (setting [7]); 78% (active) in assay [5] (setting [8]); 70.8% (active) in assay [5] (at 50.0 µM); 86% (active) in assay [6] (setting [7]); 83% (active) in assay [6] (setting [8]); 78.8% (active) in assay [6] (at 50.0 µM).

Regarding `S=C=NC/C(Cl)=C/Cl`, the growth inhibition was 43% in assay [1] (setting [7]); 48% in assay [1] (setting [8]); 71.9% (active) in assay [1] (at 50.0 µM); 49% in assay [2] (setting [7]); 45% in assay [2] (setting [8]); 53.5% in assay [2] (at 50.0 µM). Further, the growth inhibition in assay [3] (setting [7]) was 14%; in assay [3] (setting [8]), 89% (active); in assay [3] (at 50.0 µM), 72.5% (active); in assay [4] (setting [7]), 56%; in assay [4] (setting [8]), 71% (active); in assay [4] (at 50.0 µM), 56.9%. The growth inhibition in assay [5] (setting [7]) was 35%; in assay [5] (setting [8]), 91% (active); in assay [5] (at 50.0 µM), 69.2%; in assay [6] (setting [7]), 38%; in assay [6] (setting [8]) it was 46%; in assay [6] (at 50.0 µM), 70.5% (active).

On to `CC(=O)c1cc(CN(CCCl)CCCl)c(O)c(CN(CCCl)CCCl)c1O`, for which the growth inhibition in assay [1] (setting [7]) is 5%; in assay [1] (setting [8]) it was 12%; in assay [1] (at 50.0 µM), 90.5% (active); in assay [2] (setting [7]), -13%; in assay [2] (setting [8]) it was 14%; in assay [2] (at 50.0 µM), 77.7% (active). For the same molecule, the growth inhibition was 10% in assay [3] (setting [7]); 34% in assay [3] (setting [8]); 96.2% (active) in assay [3] (at 50.0 µM); 4% in assay [4] (setting [7]); 6% in assay [4] (setting [8]); 63.1% in assay [4] (at 50.0 µM). Further, the growth inhibition was 3% in assay [5] (setting [7]); 6% in assay [5] (setting [8]); 78.6% (active) in assay [5] (at 50.0 µM); -4% in assay [6] (setting [7]); 45% in assay [6] (setting [8]); 89.5% (active) in assay [6] (at 50.0 µM).

Consider `O=c1cccc(C2CC(CO)C3CCCCN3C2)[nH]1` (configuration not stated), for which the growth inhibition is 1% in assay [1] (setting [7]); -1% in assay [1] (setting [8]); 69.3% in assay [1] (at 50.0 µM); 1% in assay [2] (setting [7]); -2% in assay [2] (setting [8]); 91.8% (active) in assay [2] (at 50.0 µM). Besides, the growth inhibition in assay [3] (setting [7]) is 2%; in assay [3] (setting [8]), 1%; in assay [3] (at 50.0 µM) it was 57.5%; in assay [4] (setting [7]), -8%; in assay [4] (setting [8]), -12%; in assay [4] (at 50.0 µM), 37.3%. Besides, the growth inhibition in assay [5] (setting [7]) was 3%; in assay [5] (setting [8]), 2%; in assay [5] (at 50.0 µM) it was 53.2%; in assay [6] (setting [7]), -2%; in assay [6] (setting [8]), -3%; in assay [6] (at 50.0 µM), -50.8%.

As to `CC(=O)NC1=C(N(CCCl)CCCl)C(=O)c2ccccc2C1=O`, the growth inhibition in assay [1] (setting [7]) was 20%; in assay [1] (setting [8]) it was 98% (active); in assay [1] (at 50.0 µM), 99% (active); in assay [2] (setting [7]) it was 12%; in assay [2] (setting [8]) it was 98% (active); in assay [2] (at 50.0 µM), 98.2% (active). In addition, the growth inhibition in assay [3] (setting [7]) is 18%; in assay [3] (setting [8]), 99% (active); in assay [3] (at 50.0 µM), 98.2% (active); in assay [4] (setting [7]), -4%; in assay [4] (setting [8]), 96% (active); in assay [4] (at 50.0 µM) it was 96.2% (active). Besides, the growth inhibition was 23% in assay [5] (setting [7]); 97% (active) in assay [5] (setting [8]); 99% (active) in assay [5] (at 50.0 µM); 18% in assay [6] (setting [7]); 98% (active) in assay [6] (setting [8]); 98.9% (active) in assay [6] (at 50.0 µM).

Take `COc1ccc(/C=C(\C)[N+](=O)[O-])cc1OC`: the growth inhibition in assay [1] (setting [7]) is 53%; in assay [1] (setting [8]), 97% (active); in assay [1] (at 50.0 µM), 90.1% (active); in assay [2] (setting [7]) it was 41%; in assay [2] (setting [8]) it was 99% (active); in assay [2] (at 50.0 µM), 92% (active). The growth inhibition in assay [3] (setting [7]) was 55%; in assay [3] (setting [8]) it was 99% (active); in assay [3] (at 50.0 µM), 91% (active); in assay [4] (setting [7]) it was 26%; in assay [4] (setting [8]), 98% (active); in assay [4] (at 50.0 µM), 87.3% (active). Also, the growth inhibition in assay [5] (setting [7]) is 42%; in assay [5] (setting [8]) it was 98% (active); in assay [5] (at 50.0 µM) it was 93.8% (active); in assay [6] (setting [7]), 58%; in assay [6] (setting [8]) it was 99% (active); in assay [6] (at 50.0 µM), 93% (active).

Take `CCOP(=O)(O)C(Nc1ccc(N=Nc2ccccc2)cc1)c1ccc(C(Nc2ccc(N=Nc3ccccc3)cc2)P(=O)(O)OCC)cc1` (configuration not stated): the growth inhibition in assay [1] (setting [7]) was -4%; in assay [1] (setting [8]), 35%; in assay [1] (at 50.0 µM), 54%; in assay [2] (setting [7]), -6%; in assay [2] (setting [8]) it was 27%; in assay [2] (at 50.0 µM), 67.7%. The growth inhibition in assay [3] (setting [7]) was 3%; in assay [3] (setting [8]) it was 37%; in assay [3] (at 50.0 µM), 86% (active); in assay [4] (setting [7]), -8%; in assay [4] (setting [8]), -6%; in assay [4] (at 50.0 µM) it was 41.3%. For the same molecule, the growth inhibition in assay [5] (setting [7]) was -5%; in assay [5] (setting [8]), 31%; in assay [5] (at 50.0 µM), 57.5%; in assay [6] (setting [7]) it was -5%; in assay [6] (setting [8]) it was 31%; in assay [6] (at 50.0 µM), 90.1% (active).
